Results from PubChem BioAssay (NCI).
Compounds without any hit were thinned out: in the full panel of roughly 83,000, 20% have a hit.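 A percent growth of 40 corresponds to 60% growth inhibition; 0 means no net growth; -100 means all cells died. Active threshold: below 10.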 The source made the active and inactive calls.

Each compound was assayed on NCI-H460 lung (assay: NCI-60 one-dose screen, 48 h (100 = growth as untreated, 0 = no growth, -100 = all killed)). Settings: 10 µM unless noted.

| SMILES | growth |
| --- | --- |
| CC[C@H](C)[C@H](N)C(=O)O | 108% (inactive) |
| COc1ccc2c(c1)sc1nc(-c3ccccc3)c(-c3cccc4ccccc34)n12 | 8.82% (active) |
| Cc1ccc(C)c(NC(=O)c2sc3c(=O)[nH]cnc3c2C)c1 | 81.9% (inactive) |
| Cc1ccncc1NC=O | 106% (inactive) |
| COc1ccc(/C(C)=N/NC(=O)CSc2nc3ccccc3c(=O)n2CCc2ccc(S(N)(=O)=O)cc2)cc1 | -29.5% (active) |
| COC(=O)OC1C(O[C@H]2C[C@H]3[C@@H]4CC=C5C[C@@H](O)CC[C@]5(C)[C@H]4CC[C@]3(C)[C@H]2[C@H](C)C(=O)CCC(C)C)OCC(O)C1OC1OCC(O)C(O)C1OC(=O)c1ccc(OC)cc1 (stereo partly drawn) | -24.2% (active) |
| O=C1CCCN1C1CCN2CCCc3cccc1c32 (stereo not drawn) | 110% (inactive) |
| CC1OC(n2c3ccccc3c3c4c(c5c6ccccc6[nH]c5c32)C(=O)N(CCN[C@H]2CCC[C@@H]2N)C4=O)CC(O)C1O (stereo partly drawn) | 2.3% (active) |
| COc1ccc2[nH]cc(C3(c4c[nH]c5ccc(OC)cc45)C(=O)Nc4ccc(F)cc43)c2c1 | 4.92% (active) |
| c1cc2c(cc1-c1cnc3nonc3n1)OCO2 | 100% (inactive) |
| Nc1c(C(=O)Nc2cccc(Cl)c2)sc2nc3c(cc12)C(=O)CCC3 | 10.3% (inactive) |
| O=C(Nc1ccc(Br)cc1)c1ccc(Cl)c(Cl)c1 | 14% (inactive) |
| O=C(CSc1nc2c(n1Nc1ccccc1)-c1ccccc1SC2)Nc1nccs1 | 99.4% (inactive) |
| COc1ccc(-c2nc3c(c(-c4ccc(Cl)cc4)nn3-c3ccccc3)c(-c3ccc(O)cc3)c2C#N)cc1 | 14.1% (inactive) |
| c1csc(-c2cnc3nonc3n2)c1 | 102% (inactive) |
| CC1(C)CC(=O)c2cc3c(N)c(C(=O)Nc4ccc(Cl)cc4)sc3nc2C1 | 109% (inactive) |
| CN1C(=O)C(C(=O)/C=C/c2ccccc2C(=O)O)C(=O)N(C)C1=O | 104% (inactive) |
| CC(NC(=O)c1ccccc1)C(=O)Nc1ccccc1 (stereo not drawn) | 118% (inactive) |
| CN1CCC2(CC1)N=C(SCC(=O)Nc1cnc3ccccc3c1)C(c1ccc(Br)cc1)=N2 | 3.34% (active) |
| CSc1nc(N)c2[nH]c(-c3cc4ccccc4[nH]c3=O)nc2n1 | 60.4% (inactive) |

| SMILES | growth |
| --- | --- |
| C=CC(=O)N1CN(C(=O)C=C)CN(C(=O)C=C)C1 | 102% (inactive) |
| CC(C)(C)[Si](C)(C)OC1[C@@H](O[Si](C)(C)C(C)(C)C)[C@@H](CNC(=O)NC(=O)NC(=O)CCl)O[C@H]1n1cnc2c(NC(=O)Nc3ccccc3)ncnc21 (stereo partly drawn) | 43.5% (inactive) |
| CCCCCCCC/C=C/CCCCCCCC1=NC(C)(C)CN1c1ccccc1 | 103% (inactive) |
| CCCCCCCCN(CCCCCCCC)C(=O)CCl | 102% (inactive) |
| COc1cc(OC)c(Cl)cc1N | 103% (inactive) |
| CNC(=O)c1c(NC(=O)c2ccc(C(C)C)cc2)sc2c1CCC(=O)C2 | 7.34% (active) |
| COc1nccc2c(Sc3ccccc3)nc(N)nc12 | 109% (inactive) |
| Nc1c(C(=O)Nc2ccccc2)sc2nc3c(cc12)C(=O)CCC3 | 12.9% (inactive) |
| CCC(=O)NC1=C(Cl)C(=O)C(NC(=O)CC)=C(Cl)C1=O | 108% (inactive) |
| CCCCCCCCCCCCC1CCC(=O)O1 (stereo not drawn) | 107% (inactive) |
| CCN1C(=O)N(CC)C2C1NC(=O)N2/N=C/C=C/c1ccccc1 (stereo not drawn) | 24.4% (inactive) |
| CN(C)CCCN1c2ccccc2CCc2ccccc21 | 113% (inactive) |
| CC(CN1CCN(CC(C)Nc2ccnc3cc(Cl)ccc23)CC1)Nc1ccnc2cc(Cl)ccc12 (stereo not drawn) | -30.4% (active) |
| S=C(S)Oc1cccc2cccnc12 | 107% (inactive) |
| CCn1c(Cc2ccccc2Nc2c(Cl)cccc2Cl)nnc1SCC(=O)Nc1cccc(OC)c1 | 84.8% (inactive) |
| CCc1onc(-c2ccc(OC)cc2)c1-c1ccccc1OCCN(CC)CC | 98.7% (inactive) |
| COc1ccc(-c2cc(-c3ccc(OC)cc3)c3sc(=O)[nH]c3n2)cc1 | 94% (inactive) |
| COc1ccc2nc3ccccc3c(NCc3ccc(C)cc3)c2c1 | 10% (inactive) |
| CS(=O)(=O)c1ccc(C(=O)Nc2ccc(Cl)c(-c3ccccn3)c2)c(Cl)c1 | -46% (active) |

These compounds were tested on NCI-H522 lung in the same assay as above. Settings: 10 µM unless noted.

| SMILES | growth |
| --- | --- |
| CC[C@H](C)[C@H](N)C(=O)O | 101% (inactive) |
| COc1ccc2c(c1)sc1nc(-c3ccccc3)c(-c3cccc4ccccc34)n12 | -11% (active) |
| Cc1ccc(C)c(NC(=O)c2sc3c(=O)[nH]cnc3c2C)c1 | 64.9% (inactive) |
| Cc1ccncc1NC=O | 99.1% (inactive) |
| COc1ccc(/C(C)=N/NC(=O)CSc2nc3ccccc3c(=O)n2CCc2ccc(S(N)(=O)=O)cc2)cc1 | 9.28% (active) |
| COC(=O)OC1C(O[C@H]2C[C@H]3[C@@H]4CC=C5C[C@@H](O)CC[C@]5(C)[C@H]4CC[C@]3(C)[C@H]2[C@H](C)C(=O)CCC(C)C)OCC(O)C1OC1OCC(O)C(O)C1OC(=O)c1ccc(OC)cc1 (stereo partly drawn) | -49.8% (active) |
| O=C1CCCN1C1CCN2CCCc3cccc1c32 (stereo not drawn) | 84.2% (inactive) |
| CC1OC(n2c3ccccc3c3c4c(c5c6ccccc6[nH]c5c32)C(=O)N(CCN[C@H]2CCC[C@@H]2N)C4=O)CC(O)C1O (stereo partly drawn) | 16.9% (inactive) |
| COc1ccc2[nH]cc(C3(c4c[nH]c5ccc(OC)cc45)C(=O)Nc4ccc(F)cc43)c2c1 | 78.5% (inactive) |
| c1cc2c(cc1-c1cnc3nonc3n1)OCO2 | 55.9% (inactive) |
| Nc1c(C(=O)Nc2cccc(Cl)c2)sc2nc3c(cc12)C(=O)CCC3 | 14.6% (inactive) |
| O=C(Nc1ccc(Br)cc1)c1ccc(Cl)c(Cl)c1 | 60.2% (inactive) |
| O=C(CSc1nc2c(n1Nc1ccccc1)-c1ccccc1SC2)Nc1nccs1 | 95.2% (inactive) |
| COc1ccc(-c2nc3c(c(-c4ccc(Cl)cc4)nn3-c3ccccc3)c(-c3ccc(O)cc3)c2C#N)cc1 | 58.3% (inactive) |
| c1csc(-c2cnc3nonc3n2)c1 | 70.7% (inactive) |
| CC1(C)CC(=O)c2cc3c(N)c(C(=O)Nc4ccc(Cl)cc4)sc3nc2C1 | 95.8% (inactive) |
| CN1C(=O)C(C(=O)/C=C/c2ccccc2C(=O)O)C(=O)N(C)C1=O | 90.5% (inactive) |
| CC(NC(=O)c1ccccc1)C(=O)Nc1ccccc1 (stereo not drawn) | 99.6% (inactive) |
| CN1CCC2(CC1)N=C(SCC(=O)Nc1cnc3ccccc3c1)C(c1ccc(Br)cc1)=N2 | -17.5% (active) |
| CSc1nc(N)c2[nH]c(-c3cc4ccccc4[nH]c3=O)nc2n1 | 57.2% (inactive) |

| SMILES | growth |
| --- | --- |
| C=CC(=O)N1CN(C(=O)C=C)CN(C(=O)C=C)C1 | -35.4% (active) |
| CC(C)(C)[Si](C)(C)OC1[C@@H](O[Si](C)(C)C(C)(C)C)[C@@H](CNC(=O)NC(=O)NC(=O)CCl)O[C@H]1n1cnc2c(NC(=O)Nc3ccccc3)ncnc21 (stereo partly drawn) | -78.6% (active) |
| CCCCCCCC/C=C/CCCCCCCC1=NC(C)(C)CN1c1ccccc1 | 65.1% (inactive) |
| CCCCCCCCN(CCCCCCCC)C(=O)CCl | -50.5% (active) |
| COc1cc(OC)c(Cl)cc1N | 94.8% (inactive) |
| CNC(=O)c1c(NC(=O)c2ccc(C(C)C)cc2)sc2c1CCC(=O)C2 | -26.3% (active) |
| COc1nccc2c(Sc3ccccc3)nc(N)nc12 | 88.1% (inactive) |
| Nc1c(C(=O)Nc2ccccc2)sc2nc3c(cc12)C(=O)CCC3 | -33.8% (active) |
| CCC(=O)NC1=C(Cl)C(=O)C(NC(=O)CC)=C(Cl)C1=O | -82.7% (active) |
| CCCCCCCCCCCCC1CCC(=O)O1 (stereo not drawn) | 86.9% (inactive) |
| CCN1C(=O)N(CC)C2C1NC(=O)N2/N=C/C=C/c1ccccc1 (stereo not drawn) | 2.08% (active) |
| CN(C)CCCN1c2ccccc2CCc2ccccc21 | 88.2% (inactive) |
| CC(CN1CCN(CC(C)Nc2ccnc3cc(Cl)ccc23)CC1)Nc1ccnc2cc(Cl)ccc12 (stereo not drawn) | -29.4% (active) |
| S=C(S)Oc1cccc2cccnc12 | 88.9% (inactive) |
| CCn1c(Cc2ccccc2Nc2c(Cl)cccc2Cl)nnc1SCC(=O)Nc1cccc(OC)c1 | 42.6% (inactive) |
| CCc1onc(-c2ccc(OC)cc2)c1-c1ccccc1OCCN(CC)CC | 88.5% (inactive) |
| COc1ccc(-c2cc(-c3ccc(OC)cc3)c3sc(=O)[nH]c3n2)cc1 | 69.1% (inactive) |
| COc1ccc2nc3ccccc3c(NCc3ccc(C)cc3)c2c1 | 26.4% (inactive) |
| CS(=O)(=O)c1ccc(C(=O)Nc2ccc(Cl)c(-c3ccccn3)c2)c(Cl)c1 | 2.48% (active) |
